Compound activity deposited in PubChem BioAssay by several laboratories.
Shown are actives, neighbours in structure and some others; about 2.2% of the full set was active somewhere.
APP transl inh = APP translation inhibition; SH-SY5Y APP 5'UTR-luciferase reporter, luminescence; inhibition, % at 2 µM; actives 0.82% (n = 190,000);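 active = inhibition above a set limit, derived from the sample mean plus 3 SD, cut at about 45% in these data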
KLF5 inhibitor = inhibitors of KLF5 expression; DLD-1 KLF5 promoter-luciferase reporter, luminescence; inhibition, % at 5 µM; actives 0.23% (n = 290,000);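 active = inhibition above a per-plate limit of that plate's mean compound inhibition plus 3 SD, cut at about 60% in these data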;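 note: 0% = DMSO wells and 100% = LY294002 at 200 µM; higher means less KLF5 promoter-driven luciferase light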
aSyn UTR inh = 5' untranslated region of α-synuclein, MLPCN primary screen; alpha-synuclein 5'UTR reporter, inhibitor activity; inhibition, % (tested at 7.5 µM); actives 0.82% (n = 300,000); in the data active = inhibition above about 60%;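 note: H4 neuroglioblastoma cells stably carrying SNCA 5'UTR luciferase fusion; 0% = DMSO wells and 100% = positive control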
IEC-6 cytotox = IEC-6 cytotoxicity, counter-screen for KLF5 inhibitors; luminescence viability; inhibition, % at 5 µM; actives 0.78% (n = 290,000); in the data active = inhibition above about 22%;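 note: 0% = plate median of test compound wells and 100% = cytotoxic reference compound wells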
Ba/F3 V617F tox = lowers viability of Ba/F3 cells expressing EpoR and JAK2V617F; ATP luminescence; inhibition, % at 5.6 µM; actives 1.1% (n = 220,000); AID 1446;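 active = inhibition above the campaign mean plus 3 SD over all tested compounds, cut at about 24% in these data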;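 note: cytokine-independent growth of Ba/F3 cells driven by EpoR plus mutant JAK2; 0% = DMSO-treated cells and 100% = JAK inhibitor I control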
BaF3 parental = parental Ba/F3 viability inhibition as JAK2V617F counter-screen. CellTiter-Glo ATP luminescence. inhibition, % at 5.6 µM. actives 1.1% (n = 220,000);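 active = inhibition above a per-campaign cutoff, the mean inhibition of all tested compounds plus 3 SD, cut at about 27% in these data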;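 note: 0% = DMSO wells and 100% = JAK Inhibitor I control wells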
BaF3 parental 2 = reduces parental Ba/F3 viability, JAK2V617F counter-screen; shares compounds with Ba/F3 V617F tox; CellTiter-Glo luminescence; cells kept alive by added IL-3; inhibition, % at 5.6 µM; actives 31% (n = 580); AID 1520;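 active = cell growth inhibition above the hit limit set in the earlier mutant JAK2 cell screen, cut at about 27% in these data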;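 note: plate controls were DMSO-treated cells for no effect and JAK Inhibitor I control wells for full effect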
JAK2V617F confrm = Ba/F3 EpoR-JAK2V617F viability loss, confirmation | shares compounds with Ba/F3 V617F tox | CellTiter-Glo luminescence | inhibition, % at 5.6 µM | actives 66% (n = 580);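 active = mean inhibition above the hit cutoff derived in the earlier primary screen, cut at about 25% in these data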;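 note: 0% = DMSO-treated cells and 100% = JAK inhibitor I control wells; higher means lower luminescence from reduced cell ATP and viability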
An asterisk follows results filed as active; / = no result given.

SMILES	APP transl inh	KLF5 inhibitor	aSyn UTR inh	IEC-6 cytotox	Ba/F3 V617F tox	BaF3 parental	BaF3 parental 2	JAK2V617F confrm
Cc1ccccc1CS(=O)(=O)c1nnc([C@H](CC(C)C)NC(=O)OC(C)(C)C)o1	36	-7	8	11	47*	2	-2	55*
CCOC(=O)C1=C(C)NC(=S)NC1c1ccsc1 (centres undefined)	-7	-20	4	3	3	7	/	/
Nc1nnc(Sc2ccc(Cl)cc2[N+](=O)[O-])s1	15	-7	1	1	65*	1	-5	-11
COCCOC(=O)C1=C(C)N(c2ccccc2)C(=O)NC1c1cccc([N+](=O)[O-])c1 (centres undefined)	-9	-16	15	-2	34*	12	-3	9
NC(N)=NN=C1CCCCCCCCCCC1	/	13	26	-6	49*	22	29*	68*
Cc1ccc(NC(=O)/C(=C\c2ccccc2)NC(=O)/C=C/c2ccccc2)cc1	-14	-11	-40	-2	72*	7	-4	-7
O=C(NCc1cccc(Cl)c1)C1CCC(=O)N(CCCN2CCCC2=O)C1 (centres undefined)	/	-34	-10	5	/	/	/	/
NS(=O)(=O)c1ccc(N/N=C/c2cn(-c3ccccc3)nc2-c2cccs2)c([N+](=O)[O-])c1	1	-7	-49	-5	3	3	/	/
COc1ccc(Nc2cc(C)nc3ccccc23)cc1	5	5	20	20	2	2	/	/
COc1cccc(C2=NOC(C(=O)NCc3ccc(F)cc3)C2)c1 (centres undefined)	-10	-43	-11	-1	-1	4	/	/
O=C(CCl)N=c1sccn1Cc1ccccc1Cl	/	-8	-11	100*	99*	11	10	99*
O=C(Nc1nc2ccccc2[nH]1)c1ccccc1	-214	-36	54	13	4	8	/	/
C=CCn1c(SCC(=O)c2ccc(O)c(O)c2)nnc1-c1ccccc1OC	2	15	9	3	34*	11	0	14
CCOC(=O)C1=C(C)N(C)C(C)=C(C(=O)OCC)C1c1ccsc1	12	-1	23	-3	2	6	/	/
CCn1c(SCc2c(F)cccc2Cl)nnc1-c1ccco1	-2	8	-23	4	27*	-1	-2	4
COCc1cc(=O)[nH]c(SCC(=O)Nc2ccccc2)n1	-11	14	-1	-11	95*	-4	-4	-2
CCOC(=O)c1c(C)sc2c1N(C(=O)CCl)c1cc(Cl)ccc1S2	-2	9	42	13	28*	11	58*	99*
CC1CCN(CCCNC(=O)c2cc3c(Cl)nc4ccccc4c3s2)CC1	10	-12	-53	5	34*	11	4	71*
CC1CCC(C(C)C)C(OCC(O)CN2CCCC(C)C2)C1 (centres undefined)	-6	-30	-43	-8	-1	6	/	/
Cc1ccc(C(=O)N/N=C/c2ccoc2)cc1C	/	-37	-13	1	/	/	/	/
C1=C(c2ccccc2)Nc2ccccc2N=C1c1ccccc1	1	-92	-32	3	102*	1	-3	3
CCOC(=O)C(C)Oc1cccc2c(=O)n(CC(=O)NCc3ccc(F)cc3)ccc12 (centres undefined)	/	34	68*	10	29*	22	62*	97*
CC(=O)c1cc2c(cc1NS(=O)(=O)c1ccc3c(c1)OCCO3)OCO2	1	-4	24	-4	-1	4	/	/
Cc1cc(C)c[n+](C2=C([O-])c3ccccc3C(=O)/C2=N\S(=O)(=O)c2cccs2)c1	-5	-1	24	-5	-1	0	/	/
CC(C)(C)OC(=O)N[C@@H](Cc1ccccc1)c1nnc(S(=O)(=O)Cc2cccc(F)c2)o1	53*	-34	18	-7	44*	8	6	72*
SMILES	APP transl inh	KLF5 inhibitor	aSyn UTR inh	IEC-6 cytotox	Ba/F3 V617F tox	BaF3 parental	BaF3 parental 2	JAK2V617F confrm
Cc1ccc(S(=O)(=O)N2CCC(C(=O)N3CCCC3C(=O)N[C@@H](CC(C)C)C(=O)NCC(N)=O)CC2)cc1 (some centres undefined)	/	1	1	1	/	/	/	/
Cc1cccn2c(=O)c(C=O)c(Nc3ccccc3)nc12	/	-80	20	7	/	/	/	/
Nc1ccc2nc(-c3cc(Cl)c(N)c(Cl)c3)[nH]c2c1	-44	-90	-279	6	24*	20	31*	53*
O=C1C=CC(=O)N1CCNc1ncc(C(F)(F)F)cc1Cl	74*	-3	10	17	48*	-1	-1	82*
NC(=O)c1oc2ccccc2c1NC(=O)c1ccc(F)cc1	4	11	-19	5	-5	0	/	/
O=C(OCn1ncc(Cl)c(Cl)c1=O)c1ccccc1Cl	87*	-10	50	89*	26*	-7	6	98*
Cc1ccc(C)c(-c2nc3ccc(N)cc3[nH]2)c1	3	-1	-64	7	33*	26	35*	54*
Cc1ccc(C)c(Cn2nnc3c(=O)[nH]c(C(=O)NCC4CCCO4)nc32)c1 (centres undefined)	2	-16	21	6	28*	4	-1	1
Oc1ccc(/C=N/N2CCN(C3c4ccccc4-c4ccccc43)CC2)cc1O	/	-15	25	-2	70*	2	9	90*
C/C(=N\Nc1nc(-c2ccccc2O)nc2ccccc12)c1ccccc1	-13	-50	-91	-4	-2	3	/	/
Cc1ccc(C(=O)N2CCN3C(=O)c4ccccc4C23c2ccc(Cl)cc2)cc1 (centres undefined)	-2	-9	-69	17	28*	22	16	36*
COc1ccc(NC(=O)COC(=O)c2ccc(S(=O)(=O)N(C)c3ccccc3OC)cc2)c(OC)c1	-6	-30	/	0	1	8	/	/
CC(=O)c1cccc(NC(=O)/C=C/c2ccc([N+](=O)[O-])s2)c1	81*	-1	-326	-3	101*	7	106*	100*
COc1ccccc1NS(=O)(=O)c1ccc(N2CCOCC2)c(NC(=O)c2ccco2)c1	-34	-25	13	0	3	10	/	/
COc1cscc1C(N)=O	/	-8	2	-2	-5	1	/	/
COCCCN=C1NN=C(c2cc(C)n(Cc3ccco3)c2C)CS1	94*	-4	94*	-1	79*	0	78*	97*
Cc1ccc(NC(=O)c2ccc3nsnc3c2)c(C)c1	/	-60	-102	9	/	/	/	/
O=C(Nc1ccc(NC(=S)NC(=O)C(c2ccccc2)c2ccccc2)cc1)c1ccccc1	1	-9	8	5	28*	8	29*	64*
CC(=O)c1nn(-c2cccc(Br)c2)cc1C(=O)c1ccccc1	6	-17	28	-1	56*	14	0	-1
Nc1cccc(C2=Nc3cccc4cccc(c34)N2)c1	4	-2	-17	-6	53*	7	-7	-10
CC1(C)OC(=O)C(=NNc2ccccc2)C(=O)O1	1	9	-3	0	-2	0	/	/
Cc1cc(NC(=O)c2cc(-c3ccc(C)c(C)c3)nc3ccccc23)no1	-6	17	-32	10	63*	5	0	-1
